Measured values published in the supplement of paper PMC6555819.

Key:
Assay in all cases: PBM binding z-score (relative to random genomic background probes); higher = stronger binding; sequences stand for … in GC…GCGATTGACAGCGTAGAATGAAGG
[1] = test system: RARb homodimer (NR concentration 270 nM)
Summary of the method: (§1)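 Probes were double-stranded and carried 34-nt variable regions with direct-repeat seeds, single-nucleotide variants, half-site ablations and random human genomic background sequences, printed on custom Agilent 4×180K protein-binding microarrays. Arrays were incubated 1 h with ligand-free nuclear receptor dimers in PBS pH 7.4, 2% milk, 0.02% Triton X-100, 1 mM DTT, 0.2 mg/mL BSA and 0.4 mg/ml salmon testes DNA. Antibodies against each partner (one per run) detected binding, and scanned fluorescence was regression-normalized. Binding z-scores use the random background probes as reference.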

[2] = test system: RARg:RXRa (NR concentration 270 nM, RXRa partner concentration 90 nM)
Summary of the method: as §1

[3] = test system: RARg homodimer (NR concentration 270 nM)
Summary of the method: as §1

[4] = test system: RXRa DBDmut IVT, anti-RXR (DBD mutation: RXRa K156A/R161A, NR concentration 90 nM)
Summary of the method: as §1

[5] = test system: RXRa homodimer (NR concentration 180 nM)
Summary of the method: as §1

[6] = test system: THRa:RXRa (NR concentration 90 nM, RXRa partner concentration 90 nM)
Summary of the method: as §1

[7] = test system: THRa homodimer (NR concentration 90 nM)
Summary of the method: as §1

[8] = test system: VDR homodimer (NR concentration 270 nM)
Summary of the method: as §1

| Sequence | PBM binding z-score [1] | PBM binding z-score [2] | PBM binding z-score [3] | PBM binding z-score [4] | PBM binding z-score [5] | PBM binding z-score [6] | PBM binding z-score [7] | PBM binding z-score [8] |
| --- | --- | --- | --- | --- | --- | --- | --- | --- |
| CGAACTAGGTAAGAACAGGACAGTGAAGGATGAT | -0.183 | 0.0419 | 0.345 | -0.391 | -0.0524 | 0.664 | -0.177 | -0.504 |
| ACAGACAGGTGAGTGAAGCTAACTCAGCTGGACG | -0.638 | -0.0417 | 0.288 | -0.672 | -0.0844 | -0.381 | -1.16 | -1.08 |
| ATATCTAGGTTACATCCGGGTCATTCAGGCTATG | 3.15 | 3.37 | 2.49 | 1.4 | 2.78 | 3.94 | 3.37 | 3.63 |
| CATACAGGGCCAGCTAGGCCAGAGTAGGGACGGC | -0.0405 | 0.0438 | 0.566 | -1.28 | -0.173 | -0.0247 | -0.492 | -0.491 |
| TCTATTAGTTGAGGGGCAACCGACGAGTCCGTTT | 0.835 | 0.29 | 0.252 | 1.83 | 0.746 | 0.432 | 0.237 | 1.19 |
| CGTCCAAGGACAGAGAGGTCAGTGAATGCCGAGT | 4 | 3.21 | 3.98 | 1.29 | 2.11 | 3.27 | 1.69 | 2.7 |
| TCAATTAGTTGAAGGGCAACCGACGAGTCCGTTT | 1.28 | 0.369 | 0.258 | 1.02 | 0.562 | 0.164 | -0.267 | 1.42 |
| CCGACTGGGGCATAGGGTTACCATAAGCCAGCCC | 0.968 | 1.34 | 0.885 | -1.32 | 1.21 | 0.957 | -0.244 | -1.05 |
| ACTATTAGTTGAGACGAGGGCAACCGGTAGGTTG | 1.42 | 0.949 | 0.676 | 0.457 | 0.675 | 2.69 | 0.339 | 1.07 |
| GCAGATAGGTAATACAAGGTGAAAGTCCGATTGT | 0.807 | 0.57 | 0.471 | -0.0602 | 0.646 | 4.12 | 0.853 | 0.0811 |
| ATCTCTCGGTAAGACTCAGTTCAGTGAAGAACGC | 1.05 | 0.265 | 0.481 | 0.833 | 0.224 | 0.746 | 1.17 | 2.06 |
| GGAACGAGGGCATGTTGATAGCAGAGTTTGATGG | 1.11 | 0.813 | 1.38 | 2.25 | 0.438 | 1.1 | 0.428 | 1.6 |
| TCTAGCAGGCCAGAGGGTCACTCTAGAGGTACGG | 2.57 | 2.42 | 1.97 | 0.248 | 2.34 | 1.4 | -0.529 | 0.422 |
| CCTCCAAGGTCAGCAGGTCAGTGAAAGCGACGTG | 4.97 | 6.12 | 6.45 | 2.04 | 4.21 | 3.74 | 2.14 | 1.55 |
| CCTTACGGGTCAGTCCAGGTTATAGCATCGGAGT | 2.69 | 3.23 | 3.53 | 0.751 | 2.55 | 4.66 | 0.627 | 1.12 |
| ACTAGCAGGCCAAGTTTGGGTCACCCAAACAAAG | 2.48 | 2.88 | 2.18 | -0.623 | 1.45 | 2.96 | 1.36 | 0.196 |
| CCTTACGGCTCACTGACAGGTTATAGCATTTGGA | 0.213 | 0.216 | 0.301 | 0.689 | 0.388 | 0.0321 | 0.195 | -0.0205 |
| TGTCAAAGTTCAAATGTAACGTAAGTATCCACAC | 3.94 | 5.53 | 5.93 | 4.69 | 5.3 | 2.16 | -0.283 | 4.11 |
| CTACCAATGTGAACAAGGTCGTTGATTACTATTC | 1.33 | 0.629 | 0.564 | 1.83 | 1.08 | 2.17 | 1.33 | 2.32 |
| ACAGACAGGTGAGTGAAGGTAAATCAGCTGGACG | -0.00718 | 0.297 | 0.417 | -0.64 | 0.24 | 1.31 | -0.577 | -0.366 |
| CCGACTAGGGCAGAAAGGTTACCATACCATCCGG | 2.4 | 1.99 | 1.91 | -0.271 | 1.92 | 1.21 | -0.493 | -0.0974 |
| TCTAGTTGGTCACGGAGTTCACACACGACGGGTA | 3.11 | 2.99 | 2.63 | 1.79 | 2.81 | 1.66 | 0.539 | 5.75 |
| TCATATAGGTAAAGGTGAAAATCGAACGATATGA | 0.939 | 1.56 | 1.28 | 0.781 | 1.98 | 0.991 | -0.415 | -0.256 |
| TCGCCTAGGTCATTCAGGGGCCAGTATAGAAAGC | 3.67 | 6.06 | 4.29 | 2.42 | 2.95 | 3.52 | 1 | 1.4 |
| GCAGACAGGTGAAACGCCGGTAACTCAGGGTGGC | -0.057 | 0.644 | 0.166 | -0.634 | 0.513 | 0.157 | -0.511 | -0.512 |
| TCAGACAGGTGACGGTAACTCAGGTACGCAGTCG | 0.517 | 0.188 | 0.328 | 0.683 | 0.84 | 0.492 | 0.00718 | -0.0333 |
| ACTATTACTTGAGACGAGGGCAACCGATAGGTTG | 1.67 | 0.798 | 0.981 | 1.01 | 0.63 | 1.15 | 1.02 | 1.76 |
| TCTCCTAGGTCAACGATGGTCAGCTAATCTGCTA | 3.61 | 4.5 | 5.72 | 1.41 | 3.49 | 3.32 | 1.59 | 0.166 |
